The source of these data is article PMC12136788.

First the molecules themselves.
T1: UNK ZnF1-3 (human, UniProt Q9C0B0 31-174)
T1 sequence: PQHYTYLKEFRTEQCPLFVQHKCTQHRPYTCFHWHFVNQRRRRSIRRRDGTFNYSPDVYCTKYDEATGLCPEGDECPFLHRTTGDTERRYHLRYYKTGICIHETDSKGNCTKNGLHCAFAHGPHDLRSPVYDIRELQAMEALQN

B1: chr1:220276048:220276049:+_ENSG00000067704_ENST00000302637|hu_hu|hu_hu_hu_mus_True|8_78 (ssRNA)
RNA: GGGAGUUCUACAGUCCGACGAUCGCAAAUUGCCUGGUUGGCGGGAAUUGUCCAAGGUUGUGUGGUCCAAACUAAAACGCUAACAGGGGAUGAGGCAUCUGUAAGAGACUCCAACUUCGGAGGAGGUUUUAAGAGAGGGAAUCUCAACAGAGGAUUGAGCAUCA
B2: chr9:62645482:62645483:-_ENSMUSG00000032244_ENSMUST00000034775|mus_hu|FALSE|FALSE (ssRNA)
RNA: GGGAGUUCUACAGUCCGACGAUCUACUGUGGUAUGGUUCACGUUGGCUCCAUGGCUGACUAGAAGUUUAACAACUUCAAAAUGUCCUGCUCCAGCUGCACACCAAAGAGCAGUGGCACCAUCAAUGACAUACCCGUCGAAGCGCAACAGAGGAUUGAGCAUCA
B3: chr2:232319755:232319756:-_ENSG00000115053_ENST00000322723|hu_hu|motif|central (ssRNA)
RNA: GGGAGUUCUACAGUCCGACGAUCAAAAGUUUAUAUGAAUAUCCAGUCAAAACCAACACGGUAUUGCCCUUGAAAUGUUAACGGGACGGAUUUCCAAGGAGACCACAGGACUGUAUACUGUCUUGGAAUGUCCUCAGAAGGCUCCAACAGAGGAUUGAGCAUCA
B4: 69235085_69235205_3312_3pUTR_ENSG00000135679_ENST00000462284|human|control|control (ssRNA)
RNA: GGGAGUUCUACAGUCCGACGAUCGGCUGGAGAAUAAGUACAUUUUUACAGCCGGGUGUGGUGGCUAACGCCUGUAAUCCUACUUAGCACUUUGCGAGGCCAAGACAGGAGGAUCUCUUGAGCCCAGGAGUUCGAGACCAGCCUCAACAGAGGAUUGAGCAUCA
B5: chr11:79222206:79222207:+_ENSMUSG00000020716_ENSMUST00000071325|mus_hu|FALSE|FALSE (ssRNA)
RNA: GGGAGUUCUACAGUCCGACGAUCUUUUGUAAAUUCAUCUGGAUAAUUUUCUACCCAGUUCCAAAAUGCCUUUUCCAGGCUAUUUAUAACUGCUAACUGCGCAACCUUCUUUAGGGCUUUAAAUUUAAAUGCUGUUUCCUUCAGCAACAGAGGAUUGAGCAUCA
B6: 62954625_62958383_5419_CDS_ENSG00000116641_ENST00000251157|human|control|control (ssRNA)
RNA: GGGAGUUCUACAGUCCGACGAUCUGCUUCUUGAAGUUUACCAUGAAUUGUGGAUAGUUUCUUUGCAUCCCGAUUAGCUUCAUGAAUAGGAAUAAGUACUUUGUAAACUUCAUUAACUGCUUCAUACAUGCCAGCCAUAGAGAACAACAGAGGAUUGAGCAUCA
B7: chr9:53391639:53391640:-_ENSMUSG00000032047_ENSMUST00000034547|mus_hu|motif|central (ssRNA)
RNA: GGGAGUUCUACAGUCCGACGAUCCACUUUUUGGGGAUCAAUCUCCAACAUUUUAAUGUUUGCUAGUACAACCAGACGGAAGGCUUCAUUUACUUCCCACAUUGCAAUAUCUUCUUUUUUCAAUCCCACAUCUUUAAGAACCAUCAACAGAGGAUUGAGCAUCA
B8: chr4:76721835:76721836:+_ENSG00000138768_ENST00000264904|hu_mus|hu_hu_hu_mus_True|48_48 (ssRNA)
RNA: GGGAGUUCUACAGUCCGACGAUCGUUUGGCUGGGGUUUCUGAGACGCUCUGGAAUAUAACUCAUGUUUGCUAAUAAAUCCUAGUUUUCUAUGAAAUUUCUCUUUGCCAAUCCUCUUCUCUAUUAGUUGCUUUAGUUUCUCUUUCAACAGAGGAUUGAGCAUCA
B9: chr9:66219764:66219765:+_ENSMUSG00000038664_ENSMUST00000042824|mus_mus|motif|central (ssRNA)
RNA: GGGAGUUCUACAGUCCGACGAUCUUCAAAAUCAGGCAACUGUGGUCCUUUGAGGCAUAAAACCUGUUGAGGCAAAGGUACGGCUUCCUUAUUGCUGAUCAGUUUAGAAUACAAAACGGUAACUCCCUCUCUUGUAGCAAUAGACAACAGAGGAUUGAGCAUCA
B10: chr7:44244176:44244177:+_ENSG00000106636_ENST00000223369|hu_mus|hu_hu_hu_mus_False|38_108 (ssRNA)
RNA: GGGAGUUCUACAGUCCGACGAUCACUAUCAUUCCGGACGUAGACAUGGCAAAGAUACUCUUGUUCUUUGACAGAAGCUCUGCUGCCUUUCCCCGAGCGCUCCACAAUCAGUUGACUUGUAAAGGUCAUGAAUUCCUGCACACUCAACAGAGGAUUGAGCAUCA
B11: 109692034_109692919_6190_CDS_ENSG00000148143_ENST00000277225|human|control|control (ssRNA)
RNA: GGGAGUUCUACAGUCCGACGAUCGAGGUGAUUGCAGAUGGCUCGGAGCGUUGGGUGCACUUCCACACAGAAUUUACAUUUGUAGCCCACCACUUUCCUCUCCUUGAUCUUUGGCACCUCUUCUAAGUGACCAAAAGGCCUCUCCAACAGAGGAUUGAGCAUCA
B12: chr1:220276048:220276049:+_ENSG00000067704_ENST00000302637|hu_hu|hu_hu_hu_mus_True|38_88 (ssRNA)
RNA: B1 RNA with U48C, U57C, U60G, G100A, U127C, U129C, A131G, A135G
B13: chr1:115282363:115282364:-_ENSG00000009307_ENST00000339438|perfect_dup|motif|central (ssRNA)
RNA: GGGAGUUCUACAGUCCGACGAUCAUCAUCUCCUACUUUUAAGUCUUGCAGGUUGCCAUUAUACUGUGAACAGUGGAAGAAAAGUCGGGCUUGACGUUCUGAACACUGAAUAAAUCCGUAAGAGGUUAACAGUUUUUCAAUAACCAACAGAGGAUUGAGCAUCA
B14: chr18:35748043:35748044:+_ENSMUSG00000037236_ENSMUST00000166793|perfect_dup|FALSE|FALSE (ssRNA)
RNA: GGGAGUUCUACAGUCCGACGAUCUGUAUAAAAGAGUGAACACAGCUUACAGUAAAACCCUGUUUUAGGUAUCACAUAGUCUAUACCAACAGGAACAUUAGGCUGAUAUGGUCCGAUUCUAUACUCAUCGGGAAUUGUAUAAUCCAACAGAGGAUUGAGCAUCA
B15: chr2:179515052:179515053:+_ENSMUSG00000000305_ENSMUST00000000314|mus_hu|mus_mus_mus_hu_False|28_58 (ssRNA)
RNA: GGGAGUUCUACAGUCCGACGAUCGCUGUCCCAUGCAGUCACCGUGAACGCCACCUGCUCGGAGGGGACCUGCAGCUCCCUAGUGGCGAAGACUGUCCCAUCUGCCCCGACUUUGAAGUCCAUGCUGUUGGUCUCAUAUUGUGUCAACAGAGGAUUGAGCAUCA
B16: chr7:135612270:135612271:-_ENSG00000105887_ENST00000393085|hu_mus|hu_hu_hu_mus_False|8_8 (ssRNA)
RNA: GGGAGUUCUACAGUCCGACGAUCGUUUUUUUCUGAGAUGUUAAAUAGUACUUCAGUGGAAAACAAAACUUAACCUUUUAUUAAUGCGUGUUGUACCAAAAGCAGACAUUUUAGCUUCAUUUAUUCACUCAAAAUAUCAUUAAGCAACAGAGGAUUGAGCAUCA
B17: chr18:56819859:56819860:+_ENSG00000166562_ENST00000588875|hu_mus|hu_hu_hu_mus_True|88_88 (ssRNA)
RNA: GGGAGUUCUACAGUCCGACGAUCAACCUUGAUUACUCUGUGAACUAUUGGAAUGUCUCUUCCUUCAACCUUAAAAACAACUAUUUCACCAGCUCUGAUGGGGUCCUCCCGGAAAUUCGUGAGGAACAGCAGAUCUCCUCUGUGCAACAGAGGAUUGAGCAUCA
B18: chr5:145543945:145543946:-_ENSG00000133706_ENST00000545646|hu_hu|hu_hu_hu_mus_True|38_58 (ssRNA)
RNA: GGGAGUUCUACAGUCCGACGAUCCUGAACGGCCAGUGGUGGGAAAUAAUCAAGCCAGUGCUCUGCUUCAGAAAACUUUACUAUCUCGUCAUCAGAGAGGCCAAGGGAUUUCAUAAUGUCCCACUGGUACUUAGAAGAUCCUGCCAACAGAGGAUUGAGCAUCA
B19: chr12:73313434:73313435:-_ENSMUSG00000021087_ENSMUST00000021497|mus_mus|motif|central (ssRNA)
RNA: GGGAGUUCUACAGUCCGACGAUCCAUAUAUCCUAAGAGUACAGGAAGAGCCUCAAAACACCUGUCUCAAAGUUUGCCUCGGAGAUUAUGGUACCAGGAAAGGGAAACAAUCAAUUUGCAGUAACGAGGAAGGAGAGAGCUGUUCAACAGAGGAUUGAGCAUCA
B20: 87970796_87970916_7552_CDS_ENSG00000188994_ENST00000369577|human|control|control (ssRNA)
RNA: GGGAGUUCUACAGUCCGACGAUCUUCUGACUGGCAGAGGUUAUCUUCCUGAAAAUCAUUACUUACAUUUGAAGAAGUAUUAGCUUGGGUCUCUACACUUGUGCUAUCUUCAUUUAUUAAUUUUGUAAUAAACAAUUCUGUUAGCAACAGAGGAUUGAGCAUCA
B21: chr15:93570553:93570554:+_ENSG00000173575_ENST00000394196|hu_hu|motif|central (ssRNA)
RNA: GGGAGUUCUACAGUCCGACGAUCUCUAAGGCCAUAGUGUAUCAUGUCAACCCUUGUUCACGUGCAGGUUUUAGGUGAUGCGGACUCCCUCUUUCUCAACCUGUUAUUUCUACCAACAAUGAAAUCUUUCAAAGCCAGACUCCACAACAGAGGAUUGAGCAUCA
B22: 135292008_135298915_3170_CDS_ENSG00000155561_ENST00000285968|human|control|control (ssRNA)
RNA: GGGAGUUCUACAGUCCGACGAUCAUAUAUGACCUGGUAACAUAGCUCAGCCAGCUGAGGAGAUUCUCGCACCGCCACUGGGCCUGUUCUCCCUUCCGUUCCUUUCUCCAAGAUGUUUAGAAUGGCGUGAAGGCAUGUCCGAGGCAACAGAGGAUUGAGCAUCA

Changes are numbered by the printed parent chain. In all, about 24,000 sequences were measured (“enrichment r”: median about 0.99, highest 2% from about 3.7 on). A selection follows.

The target in the test is T1, UNK ZnF1-3. Description: nsRBNS (natural sequence RNA bind-n-seq); RBNS binding buffer (assumed for nsRBNS): 25 mM Tris pH 7.5, 150 mM KCl, 3 mM MgCl2, 0.01% Triton X-100, 500 ug/ml BSA, 20 U/ml SUPERase-In, 4 C; UNK is unkempt and MSI1 is Musashi-1; names of the RNAs are library labels; protein concentration not given here; high values mean tight binding.
B1: the binding signal turned out to be 1.91 enrichment R. B2 registered a binding signal of 0.893 enrichment R. In the case of B3, the binding signal came out at 0.847 enrichment R. As for B4, the figure is 1.12 enrichment R; as for B5, 0.853 enrichment R; as for B6, 1.01 enrichment R. The value for B7 was 1.03 enrichment R.

B8 had a binding signal of 0.57 enrichment R.

With B9, the binding signal was determined as 0.879 enrichment R. B10 showed a binding signal of 0.779 enrichment R. As for B11, the figure is 0.805 enrichment R; as for B12, 1.67 enrichment R.

Regarding B13, the binding signal worked out at 1.55 enrichment R. The value for B14 was 0.418 enrichment R. On to B15, for which the binding signal was found to be 0.737 enrichment R. As to B16, the binding signal stood at 0.523 enrichment R. B17 gave a binding signal of 0.697 enrichment R.

In turn, B18 showed a binding signal of 1.07 enrichment R. The value for B19 was 2.3 enrichment R. As for B20, the figure is 0.862 enrichment R; as for B21, 0.941 enrichment R. In turn, B22 came in with a binding signal of 1.11 enrichment R.
